Laboratory results taken from the supplement of paper PMC4166925.
± gives the standard deviation of the averaged measurements. In all, about 33,000 sequences were measured (“E-score (dimensionless, -0.5 to 0.5)”: median about -0.049, highest 2% from about 0.37 on). For the sample, the highest values were picked, then their nearest neighbours and some sequences at random.

system: T1, PmTbr T-box DNA-binding domain (GST fusion); test: PBM E-score of 8-mer (E-score (dimensionless, -0.5 to 0.5)); Tbr is Tbrain of the sea star Patiria miniata (Pm) or the sea urchin Strongylocentrotus purpuratus (Sp); higher = stronger binding preference; conditions: the construct has about 5 more residues each side
T1 sequence: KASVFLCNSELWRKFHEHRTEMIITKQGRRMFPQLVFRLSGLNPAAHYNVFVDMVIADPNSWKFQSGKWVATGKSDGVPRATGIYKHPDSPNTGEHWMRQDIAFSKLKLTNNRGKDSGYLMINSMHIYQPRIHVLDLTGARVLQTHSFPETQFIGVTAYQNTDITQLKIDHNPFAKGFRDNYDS
Experimental: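 Universal protein-binding microarray (Agilent AMADID 016060, 60-bp probes with a 35-bp variable region) incubated with 200 nM GST-fused Patiria miniata Tbr T-box DNA-binding domain (residues 272-466) in PBS pH 7.5. Scored for every ungapped 8-mer (given with its reverse complement) by the Universal PBM Analysis Suite as E-score (modified Wilcoxon-Mann-Whitney enrichment, range -0.5 to 0.5; >0.45 counts as bound) and Z-score of median probe intensity. Two replicate arrays (datasets 1 and 2).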
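Also: 200 nM protein in PBS on universal arrays averaged over duplicate arrays.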

Sequence | PBM E-score of 8-mer
CACCTTGA | 0.383 ± 0.017
CGTGTCAA | 0.4335 ± 0.00096
GGCGCTAA | 0.426 ± 0.0098
AAGCGATG | -0.00845 ± 0.0036
GTCTCACA | 0.392 ± 0.019
AGAGGGTA | -0.108 ± 0.023
CGTCGACA | 0.26 ± 0.031
ACTGCAGT | 0.185 ± 0.034
ACTACCTC | -0.248 ± 0.022
AGTGTCAG | 0.384 ± 0.017
ATGTGCCA | 0.375 ± 0.0048
ATGGTGGC | 0.271 ± 0.056
CTCGCAGA | 0.00155 ± 0.054
AGGCGCGA | 0.463 ± 0.0056
AACCTTCG | -0.135 ± 0.0027
ACAGTGTG | 0.324 ± 0.025
ACACCCAG | 0.339 ± 0.021
AAGGTGAT | 0.424 ± 0.021
GACACTGA | 0.157 ± 0.016
CGTGAGAC | 0.258 ± 0.044
AGCGTGAG | 0.24 ± 0.042
CGCGACAA | 0.336 ± 0.0038
CTGGCTTA | -0.275 ± 0.025
AGGTGTGC | 0.44 ± 0.0051
GCAGGTGA | 0.4392 ± 0.002

Sequence | PBM E-score of 8-mer
AAGTGCCC | -0.143 ± 0.0036
ATGTGCGC | 0.138 ± 0.0009
AGCAACAA | 0.0934 ± 0.021
GCTCGCAA | 0.242 ± 0.015
TAGTGAAA | 0.144 ± 0.048
GCTAAGGA | -0.08306 ± 0.00035
AAACTCTT | -0.11 ± 0.032
GGTGCAAC | 0.299 ± 0.033
GGTAACAA | 0.198 ± 0.056
ACCCCGCC | 0.119 ± 0.051
CAGATGTC | -0.0861 ± 0.049
CCGGTTGC | -0.0645 ± 0.0032
GACCTTAA | -0.136 ± 0.0073
AGCGTGAC | 0.3524 ± 0.0023
CTGACACA | 0.344 ± 0.013
CCCAACAC | 0.385 ± 0.0085
GAGAAAAC | 0.0669 ± 0.12
GTGTGCTA | 0.3066 ± 0.0011
ATGACGAA | -0.065 ± 0.04
CACACCAG | 0.399 ± 0.018
ATGTCACA | 0.375 ± 0.013
CCTGTTGA | 0.091 ± 0.045
CGCGCTAG | 0.159 ± 0.019
CTGTCGAA | 0.125 ± 0.0096
GTCCAGGA | -0.195 ± 0.049

Sequence | PBM E-score of 8-mer
CGCACTAG | 0.167 ± 0.021
GAGGGTGA | 0.279 ± 0.005
CGGGTGCC | 0.247 ± 0.024
AAGAACCC | -0.192 ± 0.042
CGTGCTAG | 0.287 ± 0.027
AAATTAGC | 0.24 ± 0.01
CCAGGTCC | -0.114 ± 0.039
TAGGTCGA | -0.111 ± 0.085
CCACCCCG | 0.235 ± 0.033
CAGGTAGC | -0.062 ± 0.011
GGGTGTTA | 0.4737 ± 0.00077
AAACCCGG | -0.207 ± 0.0074
ATTCTTTG | -0.109 ± 0.048
ATCACCAG | -0.0506 ± 0.043
ACACTTGG | 0.395 ± 0.0073
ACTGGCAC | 0.264 ± 0.015
ATTAGAAG | -0.226 ± 0.053
AGTCACAG | 0.135 ± 0.054
ATAAGGTG | 0.387 ± 0.0095
ACGTGCCG | 0.221 ± 0.02
CCTCACAC | 0.475 ± 0.005
CACACCGA | 0.193 ± 0.0051
GAGAGATA | -0.0805 ± 0.045
ACGTAATA | -0.234 ± 0.071
CCACTCCG | -0.01631 ± 0.00014

Sequence | PBM E-score of 8-mer
ACACGTTC | 0.337 ± 0.013
GACACCCC | 0.409 ± 0.031
TAGTGCAA | 0.267 ± 0.055
AGTTCGCA | 0.378 ± 0.0033
TGCGTGAA | 0.3679 ± 0.0033
ATACTTCC | 0.0697 ± 0.018
ACAGGGCG | 0.0776 ± 0.037
CACACTGC | 0.168 ± 0.039
GAAGCTCC | -0.342 ± 0.041
ACAAGGTA | -0.0243 ± 0.03
AGTCATCG | -0.153 ± 0.0094
GGCGCGAC | 0.377 ± 0.025
CAGTACCA | -0.0345 ± 0.056
CCAGGTGA | 0.339 ± 0.023
ACGCGTTC | 0.138 ± 0.014
AAAACCTA | -0.209 ± 0.086
AGGTGTAT | 0.328 ± 0.0044
GTGTGCGA | 0.3565 ± 0.0019
ACATGGTG | 0.243 ± 0.0055
CATCAAAC | -0.0906 ± 0.034
ACTTAAGA | -0.0828 ± 0.02
CTCTCACA | 0.3481 ± 0.0026
TGTTTGAA | 0.112 ± 0.0038
AATGCTCC | -0.0523 ± 0.0048
ACACCTAA | 0.463 ± 0.0018

Sequence | PBM E-score of 8-mer
CGCGACAC | 0.375 ± 0.02
ACCGTGTG | 0.218 ± 0.0082
CAGGTGAA | 0.1748 ± 0.0016
CGAAGAGC | -0.116 ± 0.044
ATCATCAC | 0.381 ± 0.008
ACCGACTC | -0.012 ± 0.041
AATGACGG | -0.0819 ± 0.0024
AGTGTCCC | 0.176 ± 0.004
CTGGTGAC | 0.221 ± 0.045
AATGGACA | 0.0325 ± 0.009
GCGCGAAA | 0.4397 ± 0.0003
GCACATCC | 0.136 ± 0.038
GGAGTGGA | -0.0457 ± 0.03
GAGTGCCA | 0.242 ± 0.0057
AACCTTCC | -0.196 ± 0.038
CCACCTAC | 0.273 ± 0.049
GACAAGGC | 0.101 ± 0.025
CCTAGGGA | -0.233 ± 0.015
CTTCTGGC | -0.0431 ± 0.0062
CAAGTGTC | 0.38 ± 0.031
GCACCTAC | 0.382 ± 0.0042
CAGTGTTC | -0.0572 ± 0.047
AGTGAGAC | 0.251 ± 0.023
CCCAAGTA | -0.0284 ± 0.033
GTAACACA | 0.3374 ± 0.0018

Sequence | PBM E-score of 8-mer
AGGCGTGA | 0.4805 ± 0.00059
CTAGTCAC | 0.0813 ± 0.05
GGCGCTAC | 0.346 ± 0.037
CTAGATTC | 0.139 ± 0.039
GTGTTACA | 0.386 ± 0.013
GGGGGCGA | 0.01664 ± 0.00016
TTGCGCAA | 0.108 ± 0.0064
GGCACCAC | 0.225 ± 0.022
CGAAAAAA | 0.00041 ± 0.062
ATTATGCG | -0.162 ± 0.031
ACTCACCG | -0.0077 ± 0.1
AGGCAAAT | -0.324 ± 0.053
CTCTCACC | 0.383 ± 0.0077
AAGTCATA | -0.0653 ± 0.022
CACCACCA | 0.201 ± 0.034
ACGACACC | 0.421 ± 0.018
ATTAACAA | 0.173 ± 0.14
GATCACAC | 0.451 ± 0.014
AACACCTG | 0.472 ± 0.0011
ATTGCACG | 0.152 ± 0.033
CTGTTAAA | 0.23 ± 0.015
GCTTGTGA | 0.187 ± 0.0082
GGACGCAC | -0.0479 ± 0.052
AACAGCCT | 0.145 ± 0.021
GGGTGATA | 0.368 ± 0.0085

Sequence | PBM E-score of 8-mer
ACGGTGAT | 0.202 ± 0.0041
AAGAGCGT | -0.119 ± 0.04
ACTGTGAA | 0.378 ± 0.0086
ACACCTCT | 0.48594 ± 0.00022
CGGTGCTA | 0.321 ± 0.0088
CAGAAGTA | -0.223 ± 0.0053
GAGCGCGA | 0.291 ± 0.019
CGTGCGAC | 0.277 ± 0.018
CAACCGTG | 0.216 ± 0.013
CTGACCTA | -0.194 ± 0.079
AGAATCTA | 0.151 ± 0.0012
AGGCGAGA | 0.401 ± 0.011
GTGTCGGA | 0.394 ± 0.015
ATCACAGG | 0.195 ± 0.099
AGGGTGAG | 0.137 ± 0.097
AACCTGAG | 0.0264 ± 0.17
TATGATGA | -0.156 ± 0.037
CCCGACAG | 0.11 ± 0.0062
CGTGGCAA | 0.122 ± 0.044
CCTAACAG | 0.128 ± 0.033
ATATAGCG | 0.0197 ± 0.053
CTTCTATA | -0.287 ± 0.067
